The values that follow come from PubChem BioAssay AID686979 (National Center for Advancing Translational Sciences (NCATS), 2013).

Molecules are shown by their SMILES. “And” between values parts separate entries of the source, which are not always exact repeats. Equal values may be shown once. About 50,000 (12%) of roughly 420,000 compounds were called active. A call without a number means that no potency is given here. Not shown: some 26% with an inconclusive outcome. Calls come from the whole dose curve; as a rule, active = well fitted inhibition curve with a large enough effect; inconclusive = small, poorly fitted or top-dose-only effect; inactive = flat fitted curve, though single readings scatter. Many of the other results were omitted from the sample, so actives are more common in it than they were.
Potency is the fitted concentration of half-maximal effect.

A short description of the test: qHTS for Inhibitors of human tyrosyl-DNA phosphodiesterase 1 (TDP1): qHTS in cells in presence of CPT. Note: nearly all actives have a fitted effect of over 55% in size. Particulars: chicken DT40 Tdp1-/-;hTDP1 cells + 20 nM CPT, ATP luminescence, 48 h; series mostly up to 46.2 µM. In short, it runs like this: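 Cell growth measured by CellTiter-Glo luminescence after a minimum 48 h, 37 C compound exposure with 20 nM CPT in Tdp1-knockout DT40 cells stably expressing hTDP1, seeded 400/well; qHTS titration format.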
Regarding `CC(=O)Nc1ccc2nc(NC(=O)CS(=O)(=O)c3ccc(F)cc3)sc2c1`, the Potency entry was “inactive”.

In the case of `Cc1ccc(NC(=O)CN(C)Cc2ccc(F)cc2)c([N+](=O)[O-])c1`, the Potency entry is “inactive”. The result for `CNCC(O)CN1CCN(c2ccccc2OC)CC1` (stereo not drawn) reads “inactive”; that for `Cc1c(C)n2c(SCC(=O)N3CCCC3)nnc2[nH]c1=O`, “inactive”; that for `Cc1ccn2c(-c3csc(Nc4ccc(C(=O)O)cc4)n3)c(C)nc2c1`, “inactive”. The result for `COc1ccc(Nc2ncc(C(=O)N3CCN(c4ccccc4OC)CC3)c3ccccc23)cc1` reads 29.1 µM (active) and 13 µM (active). Next, `COc1ccc(C(=O)N[C@H](C(=O)NCc2ccccc2)C(C)C)cc1`: “inactive”; `Cc1ccccc1-c1nc2cc(NC(=O)c3cccc(OCCC(C)C)c3)ccc2o1`: 23.1 µM (active).

Take `O=C(Nn1cc(C(=O)N2CCN(c3ccccc3F)CC2)c2ccccc2c1=O)c1cnccn1`: the Potency was 14.6 µM (active). As to `CC1CCCC(C)N1C(=O)COC(=O)COc1ccccc1C#N` (stereo not drawn), the Potency entry was “inactive”. The result for `COc1ccc(NS(=O)(=O)c2ccc(F)cc2F)cn1` reads “inactive”; that for `O=C(NNC(=S)NCc1ccco1)C(c1ccccc1)c1ccccc1`, “inactive”. The result for `COc1ccc(C)c(Cn2c(-c3nonc3N)nc3ccccc32)c1` reads 2.59 µM (active); that for `COc1ccc(NS(=O)(=O)c2cccc3nsnc23)cc1Cl`, “inactive”; that for `CC(C)NC(=S)NN=C1CCCCCCCCCCC1`, 13 µM (active). `CC(=O)c1ccc(Cc2ncc(C(F)(F)F)cc2Cl)s1`: the Potency entry was “inactive”. With `Cn1cc(S(=O)(=O)N2CCC(Cc3ccccc3)CC2)c(=O)n(C)c1=O`, the Potency entry was “inactive”. Next, `Cn1sc(=O)c2cc(S(=O)(=O)NC3CC3)ccc21`: 2.91 µM (active). The result for `CC1=NN(C(N)=S)C(=O)C1N=Nc1cc(Cl)ccc1Cl` (stereo not drawn) reads “inactive”; that for `COc1cc2c(=O)c(S(=O)(=O)c3ccc(C(C)C)cc3)cn(Cc3ccccc3C)c2cc1OC`, 6.51 µM (active). In the case of `O=C(OCc1ccc([N+](=O)[O-])cc1)c1ccccn1`, the Potency entry was “inactive”. As to `COc1ccc(NC(=O)C2(C)Cc3c(-c4cccc(NC(C)=O)c4)ccnc3O2)cc1` (stereo not drawn), the Potency was 1.64 µM (active).

Regarding `Cc1nnc(NC(=O)CCCOc2ccccc2)s1`, the Potency entry is “inactive”. The result for `CNc1ccc(NC(C)=O)cc1[N+](=O)[O-]` reads “inactive”. Next, `COc1ccc(CNC(=O)CSc2n[nH]c(N)n2)cc1OC`: “inactive”; `CCOC(=O)c1c(S(=O)(=O)Nc2ccc(CN3CCC(C)CC3)cc2)c(C)n(C)c1C`: “inactive”; `CCOC(=O)CSC1=N/C(=C/c2ccc(-n3cncn3)cc2)C(=O)N1C(C)=O`: 20.6 µM (active). The result for `O=C(/C=C/c1ccccc1)Oc1coc(CSc2ncccn2)cc1=O` reads “inactive”.

Turning to `Cc1cc(-c2ccccc2)nc(N2CCC(C(=O)NC34CC5CC(CC(C5)C3)C4)CC2)n1`, the Potency entry was “inactive”. Take `NC(=O)c1cc(S(=O)(=O)NCCCc2ccco2)cs1`: the Potency entry is “inactive”.

Consider `Cc1cc(C(=O)Nc2cccc(C(F)(F)F)c2)c2c(C)nn(-c3cccc(F)c3)c2n1`, for which the Potency was 18.4 µM (active).

Take `CCOC(=O)c1cc2c(=O)n3ccccc3nc2n(CCCOC)c1=NC(=O)C(C)Oc1ccccc1` (stereo not drawn): the Potency result is “inactive”. The result for `COc1cc2ccccc2cc1C(=O)Nc1ccc(N2CCOCC2)cc1` reads “inactive”; that for `CN(C)c1ccc(S(=O)(=O)NCC(=O)NCC2CCCCC2)cc1[N+](=O)[O-]`, “inactive”; that for `CCc1ccc(CNCc2c(C(=O)O)n(Cc3ccc(F)cc3Cl)c3cc(OC)ccc23)cc1`, 11.6 µM (active). In the case of `O=C(c1cccc(Cl)c1)N1CCN(CCc2ccncc2)CC1`, the Potency result is “inactive”. In the case of `CCC(C(=O)Nc1ccc(C(C)C)cc1)c1ccccc1` (stereo not drawn), the Potency result is “inactive”. Next, `O=C(COC(=O)c1ccc(N2CCCC2=O)cc1)c1ccc(OC(F)F)cc1`: “inactive”; `Oc1cccc(CCc2ccccn2)c1`: “inactive”; `CC(=O)Nc1ccc(S(=O)(=O)Nc2nc(-c3ccc(C(C)(C)C)cc3)cs2)cc1`: “inactive”. Regarding `CC(C)(C)c1cc[n+](-c2[nH]c(=O)sc2/C=N/N=C(\[O-])c2ccccc2)cc1`, the Potency entry is “inactive”. With `O=C(N/N=C\c1cccnc1)c1cc(-c2ccccc2)nc2c(Cl)cccc12`, the Potency was 10.3 µM (active). On to `CCCCn1c(N)c(N(CC)C(=O)c2ccccc2C(F)(F)F)c(=O)[nH]c1=O`, for which the Potency result is “inactive”.

With `Cc1ccc(OCCCC(=O)Nc2ccc(S(=O)(=O)Nc3cc(C)nc(C)n3)cc2)cc1`, the Potency entry is “inactive”. For `COc1cc(NS(=O)(=O)c2ccc(NC(=O)c3ccc(S(=O)(=O)N4CCCCC4)cc3)cc2)ncn1`, the Potency entry was “inactive”. On to `Cc1ccc(NC(=O)COC(=O)CNC(=O)c2ccc(Cl)cc2Cl)cc1S(=O)(=O)N1CCOCC1`, for which the Potency entry is “inactive”.

Regarding `O=S(=O)(c1cc(Cl)ccc1Cl)N1CCN(Cc2ccco2)CC1`, the Potency entry was “inactive”. Next, `O=C(NCC1CCCO1)/C(=C/c1ccc(Cl)cc1)NC(=O)c1ccccc1` (stereo not drawn): “inactive”.

`CCOc1ccccc1NC(=O)CN1CCN(S(=O)(=O)c2ccc(Br)cc2)CC1`: the Potency entry was “inactive”. `CCCCCn1c(=O)[nH]c2cc(C(=O)Nc3ccc(F)cc3)ccc2c1=O`: the Potency is 20.6 µM (active). In the case of `CCCN1CCN(CCCNC(=O)c2cnn(-c3ccc(C)cc3)c2-n2cccc2)CC1`, the Potency result is “inactive”. In the case of `CC(=O)Nc1ccc(NC(=O)CSc2nnc3c4cc(Br)ccc4n(C)c3n2)cc1`, the Potency entry was “inactive”. Take `COCCNC(=O)CN(Cc1ccco1)C(=O)CCC(=O)Nc1nccs1`: the Potency result was “inactive”. The result for `C=CCN1C=C(C(=O)c2ccccc2)C(=O)CC1` reads “inactive”; that for `Cc1ccc(C(CC(=O)O)Nc2nc(N3CCCCC3)nc(N3CCCCC3)n2)cc1` (stereo not drawn), “inactive”. The result for `O=C(NC1CCCC1)C(c1ccc(Cl)cc1)N(C(=O)c1csnn1)C1CC1` (stereo not drawn) reads “inactive”; that for `CCCNC(=O)c1onc(CSc2ccc(F)cc2)c1C(=O)NC(C)C`, “inactive”. As to `COc1cccc2c1OCC(CN1CCN(C3CCCCC3)C(CCO)C1)=C2` (stereo not drawn), the Potency result was “inactive”. `Cc1ccc(C(=O)NC(=S)NCc2cccnc2)cc1`: the Potency result was “inactive”. As to `COc1ccc(C(=O)CCC(=O)Nc2ccc(Cl)cc2)cc1`, the Potency entry was “inactive”. Turning to `Cc1cc(NS(=O)(=O)c2ccc(NC(=O)c3cccc(OC(F)F)c3)cc2)nc(C)n1`, the Potency result is “inactive”. Next, `Cc1ccc(CNC(=O)CCNS(=O)(=O)c2cccc3nonc23)cc1`: “inactive”; `Cc1c[n+]([O-])ccc1[N+](=O)[O-]`: “inactive”. Next, `COc1ccccc1CN1CC2(CCN(S(=O)(=O)c3ccccc3)CC2)C1`: “inactive”. The result for `O=C(OCC(=O)N1CCOCC1)c1ccc2ccccc2c1` reads “inactive”.

Take `O=C(c1ccc2c(c1)N(Cc1ccccc1F)C(=O)c1ccccc1S2(=O)=O)N1CCOCC1`: the Potency entry was “inactive”. Turning to `Cc1nn(C)cc1C(=O)c1ccccc1`, the Potency result was “inactive”.

For `FC(F)(F)Oc1ccccc1C(c1nnnn1C1CCCCC1)N1CCN(C/C=C/c2ccccc2)CC1` (stereo not drawn), the Potency was 18.4 µM (active). Next, `CC(C)(C)SCCSC1=CC(=O)CC(c2ccccc2)C1` (stereo not drawn): “inactive”; `Cc1cc(F)ccc1N1CCC(N2CCN(C)C(CCO)C2)CC1` (stereo not drawn): “inactive”; `CC(C)NC(=O)N1Cc2cc(C(=O)NCC(F)(F)F)nc(-c3cccc(-c4cc5ccccc5o4)c3)c2[C@@H]1CCO`: 18.4 µM (active). The result for `CCc1nc2c(OCc3ccc(C(=O)OC)cc3)cccn2c1N(C)C(=O)C(C)C` reads 20.6 µM (active). Next, `COc1ccc(CN2CCCC(CNC(=O)c3ccc(F)cc3)C2)cc1OC` (stereo not drawn): “inactive”; `CC(C)CCN1CCC(C)(NC(=O)c2ccccc2)C1=O` (stereo not drawn): “inactive”.

As for `CO/N=C(\C(=O)N[C@@H]1C(=O)N2C(C(=O)O)=C(COC(C)=O)CS[C@H]12)c1csc(N)n1` (stereo in doubt), the Potency result is “inactive”.

For the compound `COc1ccc2cc(S(=O)(=O)Nc3ccccn3)ccc2c1`, the Potency result is “inactive”.

Turning to `Cc1cccc(NC(=O)c2cccc(C(=O)Nc3cccc(C)c3C)n2)c1C`, the Potency result was “inactive”. The result for `c1ccc(-n2nnnc2N2CCOCC2)cc1` reads “inactive”; that for `O=C(Nc1ccccc1-c1nnn(CC(=O)N2CCN(c3ccccc3)CC2)n1)c1cccs1`, 14.6 µM (active); that for `CCCC/S(C)=N/S(=O)(=O)c1ccc(C)cc1` (stereo not drawn), “inactive”.

Regarding `CC(C)(C)c1ccc(S(=O)(=O)N2CCN(C(=O)c3ccc4c(c3)C(=O)N(Cc3ccncc3)C4=O)CC2)cc1`, the Potency result was “inactive”. Turning to `Cn1c(Nc2cccc(Cl)c2)nc2ccccc21`, the Potency entry was “inactive”. Take `COc1cccc(NC(=S)C(C#N)=C2N(C)c3ccccc3N2C)c1`: the Potency entry is “inactive”. Next, `Cc1ccc(CN2CCN(/N=C/c3ccco3)CC2)c(C)c1`: “inactive”; `O=C(Nc1nc2ccc([N+](=O)[O-])cc2s1)c1ccc(S(=O)(=O)N2CCCc3ccccc32)cc1`: 4.61 µM (active). Next, `COc1ccc(CCNC(=O)CSc2nnc(CNC(=O)c3cccs3)o2)cc1OC`: “inactive”; `CN(CC(=O)Nc1ccc(F)cc1)CC(=O)N1CCCCC1`: “inactive”; `CCCN(CCC)CCCNC(=O)Cn1cc2c(n1)-c1c(oc(C(=O)N3CCCC3)c1C)CC2`: “inactive”. Next, `CCCCN(CC)C(=O)C1CCCN(S(=O)(=O)c2cccc3nsnc23)C1` (stereo not drawn): 25.9 µM (active). For the compound `CC(=O)Nc1ccc(S(=O)(=O)N(C)CC(=O)NCCC2=CCCCC2)cc1`, the Potency entry was “inactive”. Next, `Cc1c(C(=O)Nc2cccc(Cl)c2)cn2c(nc3ccccc32)c1C#N`: 16.4 µM (active); `O=C(Oc1ccc(Br)cc1C(=S)N1CCOCC1)c1cccc([N+](=O)[O-])c1`: “inactive”. The result for `COc1ccc(-c2nnc(SCC(=O)Nc3ccccc3C)o2)cc1OC` reads “inactive”; that for `CC(CCc1ccccc1)NC(=O)COC(=O)c1ccc(F)cc1` (stereo not drawn), “inactive”. For `CC1(C)CC(=O)c2cc(C(=O)NCc3ccccc3)c(=O)[nH]c2C1`, the Potency result was “inactive”.

`CCN(CC)C(=O)c1sc(NC(=O)c2ccco2)c(C#N)c1C`: the Potency result is “inactive”. With `CN(CCOc1ccccc1)C(=O)c1cc(-c2ccco2)nc2ccccc12`, the Potency is 18.4 µM (active). Turning to `C[C@H](C(=O)CC(=O)OC(C)(C)C)[C@H](O)c1ccc(C(F)(F)F)cc1`, the Potency result is “inactive”. As to `Cc1ccc(C(=O)Nc2ccc3c(c2)OCCO3)cc1S(=O)(=O)N1CCOCC1`, the Potency entry was “inactive”. For the compound `CN(C)c1ccc(/C=C/c2sc3ccccc3[n+]2C)cc1`, the Potency was 0.0447 µM (active). The result for `COc1cccc(CNCc2ccc3c(c2)OCO3)c1` reads “inactive”; that for `O=C(Nc1cccc(Cl)c1)c1csnn1`, “inactive”; that for `CCC1(c2ccccc2)NC(=O)N(CC(=O)Nc2ccccc2C(=O)NC2CCCC2)C1=O` (stereo not drawn), “inactive”. Regarding `CCCC(=O)Nc1ccc(C(=O)N/N=C/c2ccc[nH]2)cc1`, the Potency result was “inactive”. Take `N=c1n(Cc2ccc(Cl)cc2)c2ccccc2n1CC(O)c1ccco1` (stereo not drawn): the Potency was 7.31 µM (active). The result for `COc1ccccc1C(=O)Nc1c(C(=O)Nc2ccc(C)cc2)oc2ccccc12` reads 20.6 µM (active). The result for `CCCCOc1ccc(NC(=O)c2cc3c(n(-c4ccc(Cl)cc4)c2=O)CCCC3=O)cc1` reads “inactive”; that for `COc1cc(NC(=O)COC(=O)c2ccc([N+](=O)[O-])s2)cc(OC)c1OC`, “inactive”.
